aSyn UTR act – Activators working through SNCA 5'UTR binding (MLPCN); alpha-synuclein 5'UTR reporter, activators screen; activity score, % (tested at 7.5 µM), hits read low; 300,000 tested, 7.1% active; AID 1814; in the data active = activity score below about -60%
Active calls of the source: *. Only a sample is shown.

SMILES	aSyn UTR act
CCCCNc1nc(N)nc(-c2cc(Cl)ccc2O)n1	-67*
CS(=O)(=O)N1N=C(c2ccccc2)CC1c1ccc2c(c1)OCO2 (stereo not given)	-275*
COc1ccc(N/C=C2/Sc3ccccc3NC2=O)cc1	-148*
O=C(NC(=S)Nc1ccc(N2CCOCC2)cc1)c1cccc(Cl)c1	-72*
C/C(=N\NC(=O)c1ccoc1C)c1cccnc1	-117*
CC1CCC(NC(=O)c2ccc(NC(=O)c3ccc(=O)[nH]c3)cc2)CC1 (stereo not given)	-68*
Cc1ccc(C2=NN3C(C2)c2ccccc2OC32C(=O)Nc3ccccc32)cc1 (stereo not given)	-148*
COC(=O)c1ccc(N=Nc2ccccc2)cc1	-132*
Cc1sc(NC(=O)c2ccccc2F)c(CN2CCCCC2)c1C	-124*
COc1ccc(-n2c(C)cc(C(=O)CCl)c2C)cc1	65
Cc1cccc2c1ncc1c(=O)n(-c3ccccc3)[nH]c12	-146*
C/C(=N\OC(=O)NC(C)C)c1sc(-c2ccccc2)nc1C	-141*
O=C(C[n+]1cc(-c2ccc(F)cc2)n2c1CCC2)N1c2ccccc2Sc2ccccc21	-181*
CC1=NN(c2cccc(C(=O)O)c2)C(=O)/C1=C\C=C/c1ccccc1	-64*
Oc1ccc(-c2nccc(-c3cccs3)n2)cc1	-157*
CC(=O)Nc1ccc(C(=O)Nc2cc(C)on2)cc1	-85*
CN(C)c1ccc(N=Cc2nc(-c3ccccc3)oc2OC(=O)c2ccccc2)cc1	-115*
CCCNc1ccc(C(=O)OCC)cc1[N+](=O)[O-]	-83*
C/C(=N/Nc1nc(C)cc(-c2ccccc2)n1)c1ccco1	-76*
Cc1c(C(=O)NCc2ccco2)sc2nc(-c3ccccc3)cn12	-83*
COc1ccc(/C=C2\SC(=O)N(CCNC(=O)CCS(=O)(=O)c3ccc(C)cc3)C2=O)cc1	-64*
COc1ccc(C(=O)NN/C(=N/S(=O)(=O)c2ccc(C)cc2)c2ccccc2)cc1	-81*
CCSc1nnc(Nc2ccccc2)s1	-99*
COc1ccc(/C=N/Nc2nc3ccccc3[nH]2)cc1OC	-228*
Cc1ccccc1-c1nc(-c2ccc(NC(=O)c3ccc4c(c3)OCO4)cc2)no1	-71*
SMILES	aSyn UTR act
CN(C)S(=O)(=O)c1ccc(C(=O)NCCOc2ccccc2)cc1	-106*
Cn1c(=O)c(C(=O)c2ccc(S(C)(=O)=O)c(Cl)c2Cl)c(O)c2ccccc21	-85*
O=C(C1CCCN(c2ncnc3c2nc2n3CCCCC2)C1)N1CCN(c2ccccc2)CC1 (stereo not given)	-148*
Nc1c(C(=O)NCc2ccco2)sc2nc3c(cc12)C(=O)CCC3	-94*
O=c1nc2c(-c3cccc(Br)c3)n[nH]n2c2ccccc12	-176*
Cc1ccc(C(=O)COc2ncnc3cc(Cl)ccc23)cc1	-76*
Cc1ccc2oc(-c3ccco3)cc(=O)c2c1	-171*
COc1ccc(/C=N/Nc2nc(N)cc(Cl)n2)cc1OC	-75*
Cc1cccnc1Nc1nc(-c2ccc(F)cc2)cs1	-226*
NNC(=O)c1cccc(COc2ccc3c(c2)CCC3)c1	71
Cc1ccc(CC(=O)Nc2cccc(C)n2)cc1	-172*
CCn1c(C)nc2cc(C(=O)NNC(=S)Nc3ccccc3Cl)ccc21	-110*
CCCC(NCC(O)COc1ccc(-c2ccccc2)cc1)c1ccccc1 (stereo not given)	83
COc1ccc(C(=O)C(CN2CCOCC2)c2ccccc2)cc1F (stereo not given)	-108*
COc1cc2c(cc1OC)C(C)N(C(=O)c1cc(C)on1)CC2 (stereo not given)	97
Cc1cc(=O)n2nc(-c3ccc(C(F)(F)F)cc3)sc2n1	-149*
Cc1cc(Cl)ccc1OCC(=O)Nc1ccccc1CO	-81*
Oc1ccc(-c2nnc(-c3ccc(O)cc3)nn2)cc1	-109*
Cc1cccnc1NC(=S)NC(=O)c1cccs1	-398*
CC(C)(C)C(=O)Nc1nnc(CCc2ccccc2)s1	-126*
COc1ccc(/C=C2\CCC/C(=C\c3ccc(OC)c(OC)c3OC)C2=O)c(OC)c1OC	-71*
C/C(=N/Nc1ccccc1[N+](=O)[O-])c1ccc(C)c([N+](=O)[O-])c1	-166*
COc1ccc(C(=O)NCCc2c[nH]c3ccccc23)cc1	-184*
Nc1cc(Cl)nc(N/N=C/c2ccccc2[N+](=O)[O-])n1	-188*
O=C(Nc1ccc(F)cc1)Nc1cccnc1Cl	-81*
SMILES	aSyn UTR act
O=C(NCCOc1ccccc1)c1ccccc1Cl	-75*
O=C1C=C(N2CCCCCC2)C(=O)N1c1ccc(Cl)cc1	-171*
O=C(Nc1ccc(Nc2ccccc2)cc1)c1ccco1	-150*
OCCN1CCN(CC(O)COc2ccc(C34CC5CC(CC(C5)C3)C4)cc2)CC1 (stereo not given)	85
Clc1ccc(-c2ccc(SCc3ccccn3)nn2)cc1	-141*
COC(=O)c1c(NC(=O)c2ccccc2)sc2c1CC(C)(C)OC2	-69*
Cc1cc(C(F)(F)F)c(C#N)c(SCC(=O)Nc2nc3cc(Br)ccc3s2)n1	-176*
COc1ccc(-c2nc(-c3ccc(NC(=O)c4ccncc4)cc3)no2)cc1OC	-155*
O=C(Nc1ccc(OC(F)(F)F)cc1)c1cnc2n(c1=O)CCS2	-160*
C/C(=N\NC(=O)c1sccc1C)c1cccnc1	-200*
Oc1ccccc1/C=N/Nc1nccnc1Cl	88
COc1cccc(-c2nnc(-c3ccccc3[N+](=O)[O-])o2)c1	-136*
COc1ccc(NC(=O)c2cnc3sccn3c2=O)cc1	-133*
COc1ccc2c(c1)C(=O)CC(c1ccc3c(c1)OCCO3)O2 (stereo not given)	-272*
Nc1nc2c(ccc3ccccc32)s1	-72*
O=C(NCC(=O)N1CCN(c2ncccn2)CC1)c1cccs1	-66*
O=[N+]([O-])c1ccccc1CSc1nnc2ccccn12	-121*
CCOC(=O)Nc1nc2ccccc2s1	-125*
CC1CCc2c(C(=O)Nc3nccs3)csc2C1 (stereo not given)	-151*
COc1ccc(C(=O)OCCc2ccc(O)cc2)cc1	-179*
CCN(CC)CCSc1nnc2c3ccccc3n(CCc3ccccc3)c2n1	-106*
CN1CCN(c2ccc([N+](=O)[O-])cc2C(=O)c2ccc(Br)cc2)CC1	67
O=C(COC(=O)CCN1C(=O)/C(=C\C=C\c2ccccc2)SC1=S)Nc1cc(F)ccc1F	64
Cc1ccc(S(=O)c2snnc2C)cc1 (stereo not given)	-66*
Fc1cccc(/C=N/Nc2nccnc2Cl)c1	-106*
SMILES	aSyn UTR act
O=C(NN=C1CCCCCC1)c1cccs1	-75*
COc1ccccc1OCC#CCSc1ncccn1	-81*
Cc1cc(O)c(C2=Nc3ccccc3SC(c3ccc(Cl)cc3)C2)c(=O)o1 (stereo not given)	-261*
Cc1ccc(SCn2nnc3ccccc3c2=O)c(C)c1	-147*
CCN1CCN(c2nc(Nc3cccc(OC)c3)nc(N)c2[N+](=O)[O-])CC1	-86*
CCc1ccc2nc(NC(=O)c3ccc(N4C(=O)CCC4=O)cc3)sc2c1	-73*
CCCCCCOc1ccc(OCC(O)CN2C(=O)NC(C)(C)C2=O)cc1 (stereo not given)	-128*
COc1cccc(C(=O)Nc2ccc(NC(C)=O)cn2)c1	-129*
Nc1cc(C2CCCC2)nn1-c1ccccc1	-128*
O=C(COC(=O)/C=C/c1ccccc1[N+](=O)[O-])NC1CCS(=O)(=O)C1 (stereo not given)	-108*
Nc1nc(-c2cccnc2)nc2sc3c(c12)CCCC3	-122*
O=C(Nc1ccc(N2CCCCC2)cc1)c1ccc([N+](=O)[O-])o1	-214*
O=C(Nc1nnc(C2CC2)s1)C1Cc2ccccc2CN1S(=O)(=O)c1ccccc1F (stereo not given)	-178*
CC(=O)Nc1ccc2nc(C)n(Cc3ccc(Cl)cc3)c(=O)c2c1	-78*

Screening data deposited in PubChem BioAssay by Broad Institute.
